Experimental data published in PubChem BioAssay AID748 (Sanford-Burnham Center for Chemical Genomics, 2007).
Hit rate of the full screen: of about 96,000 compounds, about 100 (0.1%) were called active. The list comes from a sample in which actives are over-represented; it also holds similar structures and randomly drawn compounds. Potency and affinity values are given separately. A number with no mark means an inactive call.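 The calls were made as follows: active = displacement above 50% at 20 µM plus a fluorescence interference ratio under 1.5; inactive = the rest.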

What follows are compounds tested against Bcl-2-like protein 10 (Homo sapiens) (UniProt Q9HD36) (assay: Bcl-B/TR3 peptide binding disruption – biochemical, fluorescence polarization, FITC-TR3 peptide, selectivity assay for Bfl-1 inhibitor project, primary screen (AID 748;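 also: plate controls were wells without compound for no effect and wells lacking Bcl-B protein for full effect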)). Conditions: FP displacement of FITC-TR3 peptide from Bcl-B; at 20 µM; active compounds read high.

Row | Compound | displacement
1 | O=c1c(-c2ccccc2)coc2c(CN3CCCC3)c(O)ccc12 | 0.4%
2 | COc1cc(-c2nnc(SCc3ccccc3Cl)o2)cc(OC)c1OC | -2.8%
3 | CC(C)(C)C(=O)Nc1nc(C2CCCN2S(=O)(=O)c2ccc(Cl)cc2)cs1 (stereo not drawn) | -7.5%
4 | Cc1cc(C)cc(OCC(=O)OCC(=O)Nc2ccc(Cl)cn2)c1 | -13.6%
5 | COc1ccc2nc(SCC(=O)/C(C#N)=C(\C)N)[nH]c2c1 | -14.3%
6 | Cc1ccc(-n2c(SCC(=O)N3CCCC3)nc3c(c2=O)SCC3)cc1 | 1%
7 | CC(C)Oc1ccc(C(=O)Nc2ccc(N3CCCC3)cc2)cc1 | 0%
8 | Cc1cccc(C)c1NC(=O)CNc1ccccc1 | 0.2%
9 | CCCn1c(CCC(=O)O)ccc1-c1cccs1 | 2.8%
10 | COc1cc(NC(=O)C2CCCCC2)c2ncccc2c1 | -2.9%
11 | O=c1[nH]c(=O)n(C2CCCO2)cc1Br (stereo not drawn) | -6.3%
12 | CCC(=O)c1cc(-c2nc3ccccc3n2C)n(C)c1 | 3.7%
13 | CCOC(=O)c1snc(-c2ccc(F)cc2)c1N | -3.1%
14 | Cc1c(N2C(=O)c3ccccc3C2=O)c(=O)n(-c2ccccc2)n1C | 3.3%
15 | Cc1nc(NC(=O)COC(=O)C(NC(=O)c2ccco2)C(C)C)c(Cl)cc1Cl (stereo not drawn) | 24.3%
16 | COc1ccc(C(=O)N2CCOCC2)cc1Br | -9.8%
17 | Clc1ccc(Cn2ncc3c(NCCN4CCOCC4)ncnc32)cc1 | -10.2%
18 | CCC1=NNc2cccc3c(OC)ccc1c23 | 83.6% (active)
19 | O=C(OCC(=O)N1CCN(C(=O)c2ccco2)CC1)c1cc(-c2ccccc2)nc2ccccc12 | -78.6%
20 | Cn1cccc1-c1nc2ccc(NC(=O)c3ccc([N+](=O)[O-])cc3)cc2[nH]1 | 3.8%
21 | NC(=S)N/N=C/c1ccc(-c2cccc([N+](=O)[O-])c2)o1 | -3.1%
22 | CC1Cc2ccccc2N1C(=O)CSc1nc2cc3c(cc2cc1C#N)OCO3 (stereo not drawn) | 3.7%
23 | O=C(NCc1ccccc1)c1ccc2nc(-c3ccco3)c(-c3ccco3)nc2c1 | 29.5%
24 | COc1ccccc1-c1nn2c(-c3ccccc3Cl)nnc2s1 | 5.7%

Row | Compound | displacement
25 | CCCn1c(=O)c2c(c3ccccc31)OC(C)C(=O)N2 (stereo not drawn) | 4.5%
26 | CN1CCN(CCCNC(=O)C2CCN(c3nnc(-n4cccc4)s3)CC2)CC1 | 8.6%
27 | CCOc1cc(N2CCOCC2)c(OCC)cc1NC(=O)c1cc(-c2ccco2)nc2ccccc12 | 25.3%
28 | Cc1ccc(SC(CC(=O)c2ccc(C)cc2)C(=O)O)cc1 (stereo not drawn) | -5%
29 | COc1ccc(Nc2nc(N3CCCC3)c3ccccc3n2)cc1 | 12.9%
30 | Brc1ccc(C2Nc3cccc4cccc(c34)N2)o1 | 17.6%
31 | O=C(CNC(=O)c1ccco1)OCc1cccc(Cl)c1 | -8.6%
32 | Cc1cc(=O)n2c3c(cccc13)CCC2 | -9.7%
33 | CCn1c(SCC(=O)c2ccc(O)c(O)c2)nnc1-c1ccccc1 | 15.8%
34 | CCCOc1ccc(Cc2nn3c(=O)/c(=C/c4ccco4)sc3nc2=O)cc1 | -5.7%
35 | O=C1NCCCc2nc(Oc3ccccc3)sc21 | 1.4%
36 | Cc1cc(N)ccc1-n1c(C)ccc1C | -6.6%
37 | CS(=O)(=O)N(CCc1ccccc1)CC(=O)N1CCCCC1 | 0.5%
38 | CC1CCCN(C(=O)c2ccc3c(c2NCCO)C(=O)c2ccccc2C3=O)C1 (stereo not drawn) | 37%
39 | Nc1cc(C(=O)O)ccc1N1CCCCCC1 | 7%
40 | COc1ccc2nc(COC(=O)c3ccco3)c(C(C)=O)[n+]([O-])c2c1 | 10.7%
41 | Cc1ccccc1Oc1ccc(S(=O)(=O)NCCC(=O)O)cc1 | 0.5%
42 | COc1ccc(N=C2SC(CC(=O)Nc3ccccc3)C(=O)N2CC2CCCO2)cc1 (stereo not drawn) | -7.7%
43 | Cc1nc(SCC(=O)NCc2ccco2)[nH]c(=O)c1C | -5.3%
44 | Cc1cc(C)c(C)c(S(=O)(=O)NCC(=O)O)c1C | 2.8%
45 | COc1ccccc1-c1nnc2sc(COc3ccccc3)nn12 | 0.4%
46 | COc1ccc(CNCC(O)(c2ccccc2)c2ccc(Cl)cc2)cc1 (stereo not drawn) | -0.9%
47 | Cc1nn(Cc2cccc(C(=O)Nc3ccn(Cc4ccccc4)n3)c2)c(C)c1[N+](=O)[O-] | 3.7%
48 | CCN(CC)S(=O)(=O)c1cc(C(=O)Nc2ccc(Cl)cn2)ccc1C | -1.9%
